Assay results as given in PubChem BioAssay (EPA / NIEHS).
Values joined by “and” are separate entries in the source; they are usually repeats but may differ in a detail not shown here. Identical values can stand only once. Active and inactive are the calls of the source. Rule for the calls: active = hit-call score of the fitted dose curve at least 0.9, where 1 is the maximum; inactive = score below 0.9.

What follows are compounds tested on Macrophage Inflammatory Protein-1 Alpha (MIP1a), CCL3 (gene 6348) (assay: BSK_IMphg_MIP1a: BioMAP Diversity Plus: IMphg Assay for Macrophage Inflammatory Protein-1 Alpha (MIP1a) Biomarker Activity (AID 2284255)). Conditions: primary human endothelial cells with macrophages.
Procedure: BSK_IMphg is a cell-based, multiplexed-readout assay that uses venular endothelial cells and macrophages, a human vascular primary cell, with measurements taken at 24 hours after chemical dosing in a microplate: 96-well plate.BSK_IMphg_MIP1a is an assay component measured in the BSK_IMphg assay. It measures MIP-1a antibody related to regulation of gene expression using ELISA technology.Data from the assay component BSK_IMphg_MIP1a was analyzed at the endpoint, BSK_IMphg_MIP1a, in the positive analysis fitting direction relative to DMSO as the negative control and baseline of activity. Using a type of binding reporter, gain or loss-of-signal activity can be used to understand protein changes. To generalize the intended target to other relatable targets, this assay endpoint is annotated to the 'cytokine' intended target family, where the subfamily is 'inflammatory factor'.
The levels of cell surface (or secreted, indicated by the prefix "s") biomarker endpoints were measured by ELISA. Overt cytotoxicity to cells in confluent adherent cultures (all systems other than the BT system) was assessed by measuring total protein levels using sulforhodamine B (SRB) staining in parallel cultures at the time of biomarker measurements, indicated as SRB endpoints. For proliferation assays for adherent cell types, individual cell types are cultured at sub-confluence and relative cell numbers quantified by SRB staining at time points optimized for each system (48 h: 3C and CASM3C systems; 72 h: BT and HDF3CGF systems; 96 h: SAg system). SRB was performed by staining cells with 0.1% SRB after fixation with 10% TCA and reading wells at 560 nm.Viability and proliferation of PBMC (T cells) was quantified by Alamar Blue reduction for the SAg and BT systems. For PBMC viability (referred to as PBMC Cytotoxicity within the assay endpoint names), cells were plated (75,000/well in a 96-well plate) and then chemical samples added for 1 h before addition of activators, SEB and TSST-1 (20 ng/mL final concentration each). Cells were incubated for 90 h. Then, Alamar Blue (20 uL/well) (Invitrogen, Cat DAL1100) was added for 6 h, and the plates were read with a fluorescence microplate reader at 546/580 nm (excitation/emission). For PBMC proliferation, cells were plated and activated as above but incubated for only 16 h prior to addition of Alamar Blue. Plates were read after 6 h.
For `FC(F)(F)COC(OCC(F)(F)F)OCC(F)(F)F`, the outcome was “inactive”. For `OCCC(F)(F)C(F)(F)C(F)(F)C(F)(F)F`, the outcome was “inactive”. For `FC(F)C(F)(F)COCC1CO1` (stereo not given), the outcome was “inactive”. With `OC(O)(C(F)C(O)(O)C(F)(F)F)C(F)(F)F` the AC50 was 5.44 µM (active) and 7.95 µM (active). `FC(F)=C(F)C(F)(F)C(F)(F)C(F)(F)C(F)(F)C(F)(F)C(F)(F)F` was tested, and the outcome was “inactive”. With `O=C(Cl)C(F)(F)C(F)(F)C(F)(F)C(=O)Cl` the outcome was “inactive”. For `C[Si](C)(C)C(F)(F)C(F)(F)C(F)(F)F`, the outcome was “inactive”. `NCC(F)(F)C(F)(F)C(F)(F)C(F)(F)F` was tested, and the outcome was “inactive”. For `O=S(=O)(O)CCC(F)(F)C(F)(F)C(F)(F)C(F)(F)C(F)(F)C(F)(F)F`, the outcome was “inactive”. `FC(F)(F)C(F)(F)C(F)(F)C(F)(F)C(F)(F)C(F)(F)I` was tested, and the outcome was “inactive”.
